TRPM1 prom inh: reduces MITF-dependent TRPM1 promoter luciferase signal. SK-MEL-5 TRPM1 promoter luciferase, 24 h. inhibition, % at 12.5 µM. actives 0.83% (n = 330,000);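 active means mean inhibition across replicates of 60% or more, whatever share of single replicates reaches that level; inconclusive means some that reach 60%, reason not given; inactive means mean inhibition across replicates below 60%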
KKLEB tox: counter-screen for CF NF-kB inhibitors: cytotoxicity; KKLEB CF airway cells viability, ATPlite luminescence, overnight; stronger effect = lower value; cells stimulated with P. aeruginosa culture filtrate; activity change (cytotoxicity), % at 5 µM; actives 0.36% (n = 360,000);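 active means corrected activity change at or below -50% at 5 µM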
Peg3 prom inh: inhibitors of Peg3 promoter; HeLa PEG-Prom luciferase reporter, luminescence, overnight; actives 1.7% (n = 360,000); AID 588405; inhibition, % at 20 µM;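 active means inhibition of at least 50% at 20 µM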
CF NFkB block: inhibitors of cystic fibrosis induced NF-kB; AID 588850; actives 0.86% (n = 360,000); KKLEB NF-kB-GFP reporter, PAF-induced, GFP fluorescence overnight; inhibition, % at 5 µM;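 active means at least 50% inhibition at 5 µM, scaled per plate between neutral and stimulator controls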;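 further: PAF is a Pseudomonas aeruginosa culture filtrate used as stimulus; plate controls were PAF-stimulated DMSO wells for no effect and unstimulated DMSO wells for full effect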
LMP1 NFkB inh: reduces LMP1-driven NF-kappaB luciferase signal. LMP1-induced NF-kappaB luciferase reporter cells, luminescence. inhibition, % at 12.5 µM. actives 0.69% (n = 350,000). AID 504558; in the data active means inhibition above about 41%; inconclusive means no clear call, values can overlap the other calls;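 further: 0% = neutral control wells and 100% = reference inhibitor control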
HIF-2a block: blocks HIF-2a reporter activity; 786-0 RCC cells HIF-2a reporter, luciferase luminescence, overnight; inhibition, % at 18.8 µM; actives 0.72% (n = 360,000);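 active means inhibition of the luminescence signal of 40% or more relative to plate controls, in a single-dose primary screen at 18.75 µM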
* marks the source's active call; other numbers are inactive results. An excerpt weighted towards active compounds, which were near 3% of everything screened.

For CN1C(=O)/C(=C/c2ccc(Cl)s2)C(=O)NC1=S the results were TRPM1 prom inh -1, KKLEB tox -11, Peg3 prom inh 55*, CF NFkB block 66*, LMP1 NFkB inh -4 and HIF-2a block 20.
Screening CN(C)c1ccc(C=C2C(=O)NC(=S)NC2=O)cc1 returned TRPM1 prom inh 36, KKLEB tox 2, Peg3 prom inh 89*, CF NFkB block 24, LMP1 NFkB inh 1 and HIF-2a block 25.
Fc1ccc(NC(=S)N2Cc3ccccc3-n3nncc3C2)cc1 was read as KKLEB tox -6, Peg3 prom inh -5, CF NFkB block -14, LMP1 NFkB inh -2 and HIF-2a block -17.
`COc1cccc(OP(=O)(Nc2ccccc2)Oc2cccc(OC)c2)c1` gave TRPM1 prom inh 9, KKLEB tox -16, Peg3 prom inh 43, CF NFkB block 38, LMP1 NFkB inh 6 and HIF-2a block 2.
CCCc1c(C)nc(-c2ccc(C)cc2)nc1OC(=O)N(C)C was read as TRPM1 prom inh -11, KKLEB tox -3, Peg3 prom inh 17, CF NFkB block -9, LMP1 NFkB inh -14 and HIF-2a block 5.
COC1C(O)C(C)OC(OC2CCC3(C)C(CCC4C3C(O)CC3(C)C(C5=CC(=O)OC5)CCC43O)C2)C1O (stereo not given) was read as TRPM1 prom inh 73*, KKLEB tox -41, Peg3 prom inh 100*, CF NFkB block 86*, LMP1 NFkB inh 57* and HIF-2a block 74*.
Screening CC12CCC3C(CCCC4CC(=O)CCC43C)C1CCC2O (stereo not given) returned TRPM1 prom inh 8, KKLEB tox 13, Peg3 prom inh 13, CF NFkB block 11, LMP1 NFkB inh 4 and HIF-2a block 5.
For O=C1C2CCN(CC2)C12CC2c1ccc(C(F)(F)F)cc1 (stereo not given) the results were TRPM1 prom inh -3, KKLEB tox 3, Peg3 prom inh -1, CF NFkB block 6, LMP1 NFkB inh -1 and HIF-2a block 15.
CC12CC[C@H]3[C@@H](CCC4(O)C[C@H](O)CCC34/C=N/NC(=O)c3ccccc3[N+](=O)[O-])C1(O)CCC2C1=CC(=O)OC1 (stereo not given in full) was read as TRPM1 prom inh 7, KKLEB tox 11, Peg3 prom inh 67*, CF NFkB block 4, LMP1 NFkB inh -2 and HIF-2a block 22.
`CC(=O)OC1=CC[C@H]2[C@@H]3CC[C@H]4C[C@H](OC(C)=O)[C@@H](OC(C)=O)C[C@]4(C)[C@H]3CC[C@]12C` gave KKLEB tox -19, Peg3 prom inh 19, CF NFkB block 13, LMP1 NFkB inh 2 and HIF-2a block 2.
CCN(CC)c1ccc(C=C2C(=O)NC(=S)NC2=O)cc1 was read as TRPM1 prom inh 44, KKLEB tox -13, Peg3 prom inh 104*, CF NFkB block 66*, LMP1 NFkB inh 10 and HIF-2a block 68*.
For Cc1ccc(-[n+]2c(Cc3nn(-c4ccccc4)c(C)[n+]3-c3ccc(C)cc3)nn(-c3ccccc3)c2C)cc1 the results were KKLEB tox 13, Peg3 prom inh -5, CF NFkB block -50, LMP1 NFkB inh 3 and HIF-2a block 12.
`CCOc1cc(CNCCc2c[nH]c3ccccc23)cc(Cl)c1OC` gave TRPM1 prom inh 4, KKLEB tox 0, Peg3 prom inh 62*, CF NFkB block 8, LMP1 NFkB inh 3 and HIF-2a block 23.
For COC1CC2C=C(C)C=CC=CC(=O)NC(c3ccccc3)CC=CCCC(O)CC(=O)C2=C1O (stereo not given) the results were KKLEB tox -85*, Peg3 prom inh 98*, CF NFkB block 91* and HIF-2a block 77*.
CCOc1ccc(C=C2C(=O)NC(=S)NC2=O)cc1OCC was read as TRPM1 prom inh -1, KKLEB tox 9, Peg3 prom inh -1, CF NFkB block 18, LMP1 NFkB inh -3 and HIF-2a block 10.
`COc1ccc(-n2c(-c3ccccc3F)nc3ccccc3c2=O)cc1` gave KKLEB tox 7, Peg3 prom inh 9, CF NFkB block -5, LMP1 NFkB inh -6 and HIF-2a block 4.
`CCN1/C(=C/C=C/C2=[N+](CC)c3ccccc3C2(C)C)C(C)(C)c2ccccc21` gave KKLEB tox -42, Peg3 prom inh 96*, CF NFkB block -85, LMP1 NFkB inh 39 and HIF-2a block 39*.
Screening c1ccc(Nc2ccc(Nc3ccccc3)cc2)cc1 returned TRPM1 prom inh -90, KKLEB tox 2, Peg3 prom inh -156, CF NFkB block 2, LMP1 NFkB inh -25 and HIF-2a block -228.
`CC1(O)CCN2C(=O)CCc3cccc1c32` (stereo not given) gave TRPM1 prom inh -1, KKLEB tox -6, Peg3 prom inh 3, CF NFkB block 33, LMP1 NFkB inh 5 and HIF-2a block 11.
`C=CCC1(Cc2ccsc2)C(=O)NC(=O)NC1=O` gave TRPM1 prom inh -4, KKLEB tox -4, Peg3 prom inh -1, CF NFkB block -12, LMP1 NFkB inh -3 and HIF-2a block 3.
For N#CC1c2ccccc2-n2nncc2CN1S(=O)(=O)c1ccccc1 (stereo not given) the results were TRPM1 prom inh 1, KKLEB tox 4, Peg3 prom inh 7, CF NFkB block 8, LMP1 NFkB inh -6 and HIF-2a block 5.
`CC1(C(=O)O)CC12c1ccccc1-c1ccccc12` (stereo not given) gave TRPM1 prom inh 0, KKLEB tox 3, Peg3 prom inh -15, CF NFkB block -8, LMP1 NFkB inh 74* and HIF-2a block 13.
CCN(CC)c1ccc(N=Cc2c(O)n(CCc3ccc(OC)c(OC)c3)c(=O)[nH]c2=O)cc1 was read as TRPM1 prom inh 29, KKLEB tox -6, Peg3 prom inh 69*, CF NFkB block 3, LMP1 NFkB inh 29 and HIF-2a block 6.
For COc1ccc(C(c2nnnn2Cc2ccccc2)N2CCC(n3c(=O)[nH]c4ccccc43)CC2)cc1 (stereo not given) the results were KKLEB tox -96*, Peg3 prom inh 74*, CF NFkB block 85* and HIF-2a block -25.
For CN(C)c1ccc(/C=C2/C(=O)NC(=O)N(CCc3ccc(F)cc3)C2=O)cc1 the results were TRPM1 prom inh -10, KKLEB tox 5, Peg3 prom inh 7, CF NFkB block -25, LMP1 NFkB inh -1 and HIF-2a block 24.
O=C1NC(=O)C(=Cc2c(Cl)cccc2Cl)C(=O)N1 was read as TRPM1 prom inh 23, KKLEB tox -38, Peg3 prom inh 15, CF NFkB block 59*, LMP1 NFkB inh 0 and HIF-2a block 26.
COc1cc(/C=C/c2nc3ccccc3c(=O)n2-c2ccc(O)cc2)ccc1O was read as TRPM1 prom inh 5, KKLEB tox -7, Peg3 prom inh 42, CF NFkB block -40, LMP1 NFkB inh -7 and HIF-2a block 7.

Compound activity as filed in PubChem BioAssay.
